# Measured values: PubChem BioAssay
# Calls of active or inactive are those of the source. How the calls were made is not given here.
# Target: Pantothenate synthetase (Mycobacterium tuberculosis (strain ATCC 25618 / H37Rv)) (UniProt P9WIL5)
# Assay: Recombinant Mtb pantothenate synthetase (PanC) inhibitors, coupled enzyme, confirmatory (AID 375);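 further: 0% = full reaction with vehicle and 100% = no enzyme background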
# Details: coupled enzyme assay; at 10 µM, stronger effect = higher value
# Chain of Pantothenate synthetase (Mycobacterium tuberculosis (strain ATCC 25618 / H37Rv)) (P9WIL5 whole entry, looked up): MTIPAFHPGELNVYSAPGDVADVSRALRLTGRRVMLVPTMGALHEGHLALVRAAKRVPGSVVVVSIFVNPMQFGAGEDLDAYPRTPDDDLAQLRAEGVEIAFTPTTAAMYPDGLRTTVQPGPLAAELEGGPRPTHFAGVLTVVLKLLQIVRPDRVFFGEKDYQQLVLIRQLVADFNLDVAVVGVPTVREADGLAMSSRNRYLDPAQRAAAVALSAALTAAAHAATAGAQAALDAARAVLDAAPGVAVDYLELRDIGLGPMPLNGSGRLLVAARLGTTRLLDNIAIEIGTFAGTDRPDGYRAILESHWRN
row,SMILES,inhibition
1,O=C(c1ccc2c(c1)OCCO2)N1CCCCC1,1% (inactive)
2,Nc1ccc(S(=O)(=O)c2ccc(N)cc2)cc1,0% (inactive)
3,COC(=O)c1cn(NC(=O)c2cccnc2)c(=O)c2ccccc12,0% (inactive)
4,COc1cccc(NC(=O)Nc2cccs2)c1,0% (inactive)
5,COc1ccc(CN2CC(C(=O)NCCCOC(C)C)CC2=O)cc1 (stereo not given),3% (inactive)
6,CCC(=O)N1Cc2ccccc2-c2ccccc2C1=O,0% (inactive)
7,O=C(Nc1nonc1NC(=O)C1CCCCC1)C1CCCCC1,0% (inactive)
8,Cc1cc(N2C(=O)CC(N3CCN(c4ccc(C(=O)c5cccs5)cc4)CC3)C2=O)no1 (stereo not given),0% (inactive)
9,OCCNc1ncnc2c1c(-c1ccccc1)c(-c1ccccc1)n2Cc1ccco1,1% (inactive)
10,COCCNC(=O)c1ccc(CS(=O)(=O)c2c(Cl)cccc2Cl)o1,0% (inactive)
11,CN(C)c1ccc(CNC2CC(C)(C)NC(C)(C)C2)cc1,0% (inactive)
12,Cc1csc(NC(=O)c2ccccc2C(=O)O)n1,5% (inactive)
13,CCOc1ccccc1-n1c(SCC(=O)NC(C)CC)nnc1-c1ccoc1C (stereo not given),0% (inactive)
14,CSc1ccc(-c2cc(=O)c3ccccc3o2)cc1,5% (inactive)
15,O=C(NCc1cccnc1)C1CCCN(S(=O)(=O)c2ccc(Cl)cc2)C1 (stereo not given),2% (inactive)
16,Cc1[nH]c(C(=O)N2CCCCC2)c(C)c1C(=O)NC1CCCCC1,4% (inactive)
17,c1ccc(-c2nn3c(Cn4nnc5ccccc54)nnc3s2)nc1,0% (inactive)
18,Cc1cc(=O)oc2cc(OCC(=O)OCc3nnc(-c4ccccc4)o3)ccc12,1% (inactive)
19,COc1cc(OC)cc(C(=O)NCCN2CCOCC2)c1,0% (inactive)
20,Cc1noc(C)c1COc1cccc(C(=O)Oc2ccc3c(c2)OCO3)c1,0% (inactive)

row,SMILES,inhibition
1,COc1ccc(-c2coc3cc(O)cc(O)c3c2=O)cc1,5% (inactive)
2,O=C(NCCCn1ccnc1)c1csc2ccccc12,7% (inactive)
3,CCCN(S(=O)(=O)c1ccc(OCC)cc1)S(=O)(=O)c1cccs1,0% (inactive)
4,CC(=O)Nc1ccc(NC(=O)c2ccccc2F)cc1,0% (inactive)
5,COc1ccc(-n2c(Cc3cccn3C)nnc2SCC(=O)Nc2ccc(Cl)cc2)cc1,0% (inactive)
6,O=C(c1ccco1)N1CCN(CC(=O)N(C2CCCCC2)C2CCS(=O)(=O)C2)CC1 (stereo not given),2% (inactive)
7,CCC1(NC(C)=O)CC2CC1CC2NC(C)=O (stereo not given),0% (inactive)
8,CC(=O)Nc1ccc(S(=O)(=O)NCC2CCC(C(=O)NCCCN3CCCC3=O)CC2)cc1 (stereo not given),0% (inactive)
9,CCOc1ccc(N(CC(=O)NCC2CCCO2)S(=O)(=O)c2ccc(OC)c(OC)c2)cc1 (stereo not given),0% (inactive)
10,COc1cc(OC)cc(-c2nnc(SCC(=O)Nc3cc(C)on3)o2)c1,2% (inactive)
11,COC(=O)c1ccc(CSc2ncnc3c2nnn3-c2ccc(OC)cc2)o1,0% (inactive)
12,O=C(Nc1ccccc1Cl)c1c(F)c(F)c(F)c(F)c1F,6% (inactive)
13,CCn1ncc(C2=NOC(C(=O)Nc3ccc4c(c3)OCO4)C2)c1C (stereo not given),0% (inactive)
14,C=CCSc1nc(N)c(C(=O)Nc2ccccc2C)cc1C(N)=O,0% (inactive)
15,CCCCn1c(NCCC)nc2c1c(=O)[nH]c(=O)n2C,0% (inactive)
16,CCN(CC)S(=O)(=O)c1ccc(C(=O)Oc2ccc3c(c2)OCO3)cc1,2% (inactive)
17,Cc1c(C(=O)Nc2nnc(C(F)(F)F)s2)oc2ccccc12,5% (inactive)
18,COc1ccc(-c2cc3nc4n(c(=O)c3s2)CCC4)cc1,8% (inactive)
19,Cc1ccc(Nc2nc(N)nc(CN3CCCCCC3)n2)cc1,2% (inactive)
20,Cc1csc(NC(=O)CSc2nnc(Cc3cccn3C)n2-c2ccc(F)cc2)n1,0% (inactive)
